Compounds with a hit are over-represented: about 7.3% of the library has one in this group of screens.
Rab9 prom act = Rab9 promoter activation | Huh7 Rab9 promoter-luciferase reporter, luminescence, 24 h | Potency, µM (top dose mostly 9.22 µM), for inactives: at the highest dose activation, negative = inhibition, hits mostly activators | 320,000 compounds, 2.8% hits | AID 485297; further: % of control where 0% means no effect; nearly all actives have a fitted effect of over 60% in size
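Steps: seed 1500 Huh7 Rab9-luc cells per well, rest 2 h at 37 °C; add compound in DMSO; incubate 24 h; add luciferase reagent, 10 min ambient; read luminescence.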
NPC1 prom act = NPC1 promoter activation | Huh7 NPC1 promoter luciferase reporter, 24 h | 320,000 compounds, 2.4% hits | Potency, µM (series often up to 9.22 µM), without a hit: top-dose activation, usual class: activators; further: % of control where 0% means no effect; nearly all actives have a fitted effect of over 60% in size
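Cells: Huh7 expressing luciferase under the NPC1 promoter, 1500/well. Seeded 2 h, compound added, incubated 24 h at 37 °C. Luciferase reagent, 10 min ambient, then luminescence.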
p53 reactivator = re-activators of mutant p53 | H1299 p53-A138V BP100-luciferase reporter, luminescence, 24 h | AID 504706 | 320,000 compounds, 0.063% hits | Potency, µM (series often up to 92.2 µM), for the others: at the top dose activity change, positive = activation, hits mostly activators; further: % of control where 0% means no effect; nearly all actives have a fitted effect of over 45% in size
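H1299 (p53-null), stable ts p53-A138V + BP100-Luc; 1000 cells/well, Opti-MEM/10% FBS; cpd 4 pt, 1:5; 24 h, 37 deg C, 5% CO2; detection reagent 10 min RT; luminescence.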
ELG1 genotoxic = genotoxicity induction in ELG1-luciferase HEK293T cells. HEK293T ELG1-luciferase reporter, luminescence, 16 h. Potency, µM (highest dose often 46 µM), inactives show at the highest dose activity change, positive = activation, most hits filed as activators. 330,000 compounds, 1.3% hits. AID 504466; further: % of control where 0% means no effect; nearly all actives have a fitted effect of over 60% in size
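Reporter readout depends on ELG1 protein level, which increases with genetic stress. After 16 hr compound exposure at 37 °C, luciferase activity was quantified using ONE-Glo.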
SMN2 splice enh = SMN2 splice variant enhancement | 210,000 compounds, 2.8% hits | Potency, µM (top dose mostly 46.1 µM), inactives show at the top dose activity change, positive = activation, hits mostly activators | AID 1458 | HEK293 SMN2-luciferase splicing reporter, luminescence, 30-36 h; further: % of control where 0% means no effect; nearly all actives have a fitted effect of over 55% in size
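HEK293 cells carry an SMN2 […]–luciferase reporter in which exon 7 inclusion puts luciferase in frame. Cells were plated 10-12 h before compound addition, then incubated 30-36 h at 37C. ONE-Glo luminescence was read; sodium butyrate at 4.5 mM final served as control.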
FLuc counter = inhibits or activates purified firefly luciferase, miR-21 counter-screen. Potency, µM (series often up to 57.5 µM), for inactives: top-dose activity change, negative = inhibition, actives largely listed as inhibitors. AID 588342. purified FLuc, Km substrates, luminescence inhibition. 360,000 compounds, 6.9% hits;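 further: plate controls were vehicle for no effect and reference inhibitor for full effect; nearly all actives have a fitted effect of over 55% in size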
Target sequence (P08659 whole entry, looked up): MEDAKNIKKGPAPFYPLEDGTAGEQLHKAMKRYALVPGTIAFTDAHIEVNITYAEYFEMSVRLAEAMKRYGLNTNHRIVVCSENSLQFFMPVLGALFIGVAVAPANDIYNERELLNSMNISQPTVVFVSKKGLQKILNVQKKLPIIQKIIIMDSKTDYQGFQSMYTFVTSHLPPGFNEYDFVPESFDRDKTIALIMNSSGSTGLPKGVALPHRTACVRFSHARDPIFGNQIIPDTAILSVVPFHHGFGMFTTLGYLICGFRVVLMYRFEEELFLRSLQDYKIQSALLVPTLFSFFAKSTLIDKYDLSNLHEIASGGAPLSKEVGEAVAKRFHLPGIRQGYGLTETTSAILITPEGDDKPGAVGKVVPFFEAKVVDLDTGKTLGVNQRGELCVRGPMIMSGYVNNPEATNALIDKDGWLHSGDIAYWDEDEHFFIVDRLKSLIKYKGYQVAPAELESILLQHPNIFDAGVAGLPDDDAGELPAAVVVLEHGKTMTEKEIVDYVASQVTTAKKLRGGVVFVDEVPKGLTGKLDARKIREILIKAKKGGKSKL
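Biochemical qHTS of compounds, final roughly 60 µM downward over six points, against 10 nM purified firefly luciferase using Km concentrations of substrates (10 uM D-luciferin, 10 uM ATP) in Tris acetate pH 7.5 buffer; luminescence output.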
* marks the source's active call; other numbers are inactive results; u = inconclusive; x = no result shown. The call rests on the fitted dose curve; in most records, active means well fitted curve in the direction sought with a large enough effect; inconclusive means small, poorly fitted or top-dose-only effect, or another doubt; inactive means no such curve, though single readings can be large; an effect the other way counts as inactive or inconclusive. Potency means the concentration at half of the fitted maximal effect.

SMILES | Rab9 prom act | NPC1 prom act | p53 reactivator | ELG1 genotoxic | SMN2 splice enh | FLuc counter
COCCC(=O)N1CCc2ccc(NC(=O)c3ccc(C(F)(F)F)cc3)cc2C1 | -14.9% | -7.3% | u | -5.6% | x | 13.5µM*
COc1cc(OC)cc(-c2cc3nc(C)c(CCC(=O)Nc4ccc(F)c(Cl)c4)c(C)n3n2)c1 | x | x | x | x | -10.8% | u
Cc1oc(=O)c(NC(=O)c2ccc(Cl)cc2)cc1C(=O)c1ccccc1 | 2.1% | 0.0% | -9.9% | 6.7% | -5.0% | -17.0%
COc1ccc(CNC(=O)CCc2c(C)c3cc4c(C)coc4cc3oc2=O)cc1 | x | x | x | x | 1.5% | -6.4%
N#Cc1ccc(CS(=O)(=O)c2ccccc2)cc1 | x | x | x | x | 5.5% | x
Nc1ccc(O)c(-c2nc3ccccc3s2)c1 | u | 3.16µM* | u | u | u | 6.01µM*
C=CCc1ccc(OCC(O)COCC)c(OC)c1 (configuration not stated) | u | u | u | 18.4µM* | 12.6µM* | 19µM*
O=C(Nc1ccc2nc[nH]c2c1)c1ccco1 | u | 19.0% | 14.4% | u | 8.0% | 19µM*
CCOc1ccc(C(=O)Cc2ccc3oc(C(=O)O)cc3c2)c(O)c1 | -2.4% | 2.6% | -10.0% | -3.5% | -4.3% | u
O=C(Nc1ccncc1)C1CCN(S(=O)(=O)c2ccc(Cl)cc2)CC1 | -10.0% | -3.7% | -2.8% | u | x | -1.9%
O=C(NC(=S)Nc1ccccc1O)c1ccccc1Cl | 3.16µM* | u | u | u | 12.6µM* | 23.9µM*
O=C1NC(=Nc2ccc(O)cc2)S/C1=C/c1ccco1 | -12.4% | -19.2% | 23.4% | -5.9% | 28.9% | -1.0%
CN(C)c1ccc(/C=N/n2ncc3ccccc32)cc1 | u | 23.5% | u | u | 8.91µM* | 10.7µM*
COc1ccc(NC(=O)CC2S/C(=N\c3nccs3)N(C)C2=O)cc1 (configuration not stated) | -5.4% | -2.0% | 2.9% | 4.6% | x | -4.4%
Cc1cc(C(=O)COc2cccc3cccnc23)c(C)n1C | 26.5% | u | 4.9% | 0.6% | u | 16.9µM*
CO/N=C/CC(=O)c1ccc(-c2ccccc2)cc1 | 12.4% | -4.2% | -1.2% | 10.9% | 12.1% | u
Cc1ccc(Cc2cnc(NC(=O)c3ccco3)s2)cc1 | 0.631µM* | 0.631µM* | u | 1.84µM* | 12.6µM* | 0.849µM*
CC1(C)OC(=O)C(=CNc2ccccc2)C(=O)O1 | -0.3% | -2.7% | 2.3% | 12.0% | -3.5% | u
Fc1ccccc1-c1ccc(/C=N/Nc2nc3ccccc3[nH]2)o1 | 3.55µM* | u | 35.5µM* | u | 22.4µM* | 0.269µM*
Cc1ccc(NC(=O)/C(C#N)=C/c2ccccc2Cl)cc1C | x | x | x | x | -6.8% | 10.7µM*
COc1ccc(-c2cc(C(=O)N3CCCC(C(F)(F)F)C3)c3ccccc3n2)cc1 (configuration not stated) | -7.1% | -0.7% | 4.9% | -6.3% | x | 6.01µM*
CCC(=O)N1c2ccc(S(=O)(=O)CCC(=O)NCc3ccc(OC)cc3)cc2CC1C (configuration not stated) | x | x | x | x | -15.0% | -10.5%
O=C(Nc1ccc(Br)cc1F)c1cc(S(=O)(=O)NC2CCCC2)ccc1F | x | x | x | x | x | -6.3%
Cc1nnc2nc(-c3ccccc3)nc(-c3ccccc3)n12 | 8.6% | -0.8% | 1.9% | -5.4% | x | -7.1%
CCOC(=O)c1sc(NC(=O)c2cc3n(n2)C(C(F)(F)F)CC(c2ccccc2)N3)c(C(=O)OCC)c1C (configuration not stated) | 5.9% | -6.4% | -13.5% | 1.9% | u | 4.2%
SMILES | Rab9 prom act | NPC1 prom act | p53 reactivator | ELG1 genotoxic | SMN2 splice enh | FLuc counter
CSc1nc2ccc(NC(=O)C3CCCO3)cc2s1 (configuration not stated) | 3.55µM* | 3.55µM* | u | 10.3µM* | 12.6µM* | 12µM*
CNc1ccc(/C=C(\C#N)C(=O)Nc2ccccn2)cc1[N+](=O)[O-] | -0.3% | 1.8% | 19.8% | 0.1% | x | 0.1%
COc1ccc(CN=C2Nc3ccccc3CS2)cc1 | 1.58µM* | 1µM* | 10µM* | u | 3.55µM* | 2.69µM*
COc1ccc(C(=O)N/N=C/c2ccccc2OC(=O)c2ccccc2)cc1 | -7.7% | u | u | 20.6µM* | x | u
CC1=C(C(=O)Nc2cccc(Cl)c2)C2(CCCCCC2)OC1=O | x | x | x | x | x | -11.0%
COc1ccccc1C(=O)Nc1ccncc1 | -3.5% | -1.5% | x | 0.2% | x | 5.9%
O=C(Nc1nc(=O)n(C(=O)C2CC2)s1)c1ccccc1 | 0.8% | -4.7% | -2.7% | -3.3% | 0.4% | u
Cc1ccc(-c2cc(C(=O)N3CCCC(C(F)(F)F)C3)c3ccccc3n2)o1 (configuration not stated) | 8.7% | 3.5% | 3.6% | -2.0% | x | 12µM*
Cc1cc(NC(=O)CCN2C(=O)/C(=C/c3ccccc3F)SC2=S)no1 | 0.5% | -2.3% | 1.5% | 1.8% | -17.2% | -3.4%
COc1ccc(C)cc1NC(=O)NC1CCCCCCC1 | 0.1% | -1.9% | 0.7% | -0.8% | x | 15.1µM*
CC1(C)Cc2c(sc3nc(-c4ccccc4)oc(=O)c23)CO1 | 20.8% | 27.4% | 6.3% | -0.4% | u | 1.2µM*
COc1ccc(-c2cc3nc(C)cc(NCCO)n3n2)cc1 | u | -0.9% | 9.3% | 9.2% | -16.8% | 10.7µM*
COc1ccc(Cl)cc1C(=O)CSc1nnnn1C1CCCC1 | 1.8% | 0.1% | -1.3% | 9.9% | x | u
CCn1c(=O)c2cc(C(=O)NCCCN3CCN(c4ccc(F)cc4)CC3)sc2c2ccccc21 | x | x | x | x | -6.4% | -13.6%
COc1ccc(CCN(/C=C2\Sc3ccccc3C2=O)C(C)=O)cc1OC | -2.6% | -4.9% | 6.9% | -0.4% | x | 26.9µM*
C=CCC(O)(C#Cc1ccccc1)c1ccccc1 (configuration not stated) | x | x | x | x | 2.0% | x
CN(C)CCNC(=O)c1ccc2nc(CCc3ccccc3)oc2c1 | x | x | x | x | x | -10.7%
COc1ccc(C(=O)Nc2ccc3c(c2)nc(CCNC(C)=O)n3C)cc1 | u | 2.82µM* | u | 18.4µM* | u | 12µM*
CCc1nc2sc3c(O)cc(=O)[nH]c3c2cc1C | -1.1% | 0.3% | 0.5% | -0.9% | x | 15.1µM*
COc1ccc(C(=O)COC(=O)CN2C(=O)C3C4C=CC(C4)C3C2=O)cc1 (configuration not stated) | -2.6% | -2.2% | -2.3% | 2.4% | u | 1.3%
CCc1nnc2c3ccccc3nc(N3CCN(c4cc(C)ccc4C)CC3)n12 | x | x | x | x | x | 5.8%
COc1ccc(NC(=O)COC(=O)c2ccc3c(c2)OCO3)c(OC)c1 | x | x | -5.2% | 25.4% | x | x

Source: PubChem BioAssay (National Center for Advancing Translational Sciences (NCATS))
